# Data published in PubChem BioAssay (NCATS).
# Unmarked numbers belong to inactive results. Inconclusive results are not listed. Activity calls are given as the source filed them. Unless noted, the call rests on the fitted dose curve; in most records, active means well fitted curve in the direction sought with a large enough effect; inconclusive means small, poorly fitted or top-dose-only effect, or another doubt; inactive means no such curve, though single readings can be large; an effect the other way counts as inactive or inconclusive.
# How the values were obtained:
# [1] = target: Estrogen receptor (Homo sapiens) (UniProt P03372); assay: qHTS assay for small molecule antagonists of estrogen receptor alpha signaling (AID 588513; active means well fitted curve in the direction sought with a large enough effect in the signal ratio, with a control signal flat, not every such curve was filed as active; the % refers to the signal ratio; further: potency means the concentration at half of the fitted maximal effect)
# In short: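 Antagonist-mode qHTS in ER-alpha-UAS-bla HEK 293 cells: compound titration, 0.5nM estradiol for 18 h, CCF4 fluorescence, Hill-derived IC50.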
# [2] = target: Estrogen receptor (Homo sapiens) (UniProt P03372); assay: qHTS assay for small molecule agonists of estrogen receptor alpha signaling (AID 588514; calls by dose curve;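 further: 0% = vehicle only and 100% = reference agonist; nearly all actives have a fitted effect of over 70% in size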)
# In short: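 Efficacy is expressed against 20 nM 17-beta-estradiol (100%) and DMSO basal (0%); EC50 from Hill equation. Assay: beta-lactamase reporter in ER-alpha-UAS-bla HEK 293 cells, 18 h compound incubation, CCF4 detection.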
# [3] = target: Androgen receptor (Homo sapiens) (UniProt P10275); assay: qHTS assay for small molecule agonists of androgen receptor signaling (AID 588515; active means well fitted curve in the direction sought with a large enough effect in the signal ratio, with a control signal flat; the % refers to the signal ratio; further: on the % scale 0 is the no-effect control and ±100 the full control effect); conditions: AR-UAS-bla HEK293, beta-lactamase ratio, agonist 16 h; active compounds read high
# In short: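 Stimulation of an AR-responsive β-lactamase reporter in GripTite HEK293 cells was measured after 16 h compound exposure at 37 °C, via CCF4 fluorescence after 2 h RT. EC50 from Hill fits, normalized to R1881 at 30 nM.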
# [4] = target: Glucocorticoid receptor (Homo sapiens) (UniProt P04150); assay: qHTS assay for small molecule agonists of glucocorticoid receptor signaling (AID 588532; active means well fitted curve in the direction sought with a large enough effect in the signal ratio, with a control signal flat; the % refers to the signal ratio;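 further: 100% = dexamethasone at 0.1 µM and 0% = DMSO only wells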); conditions: HeLa MMTV-bla, beta-lactamase ratio, agonist, 18 h; active compounds read high; percent of dexamethasone control, DMSO zero
# In short: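 HeLa GRE-bla reporter cells; 18 h compound exposure at 37 C; 2 h CCF4 loading at room temperature; fluorescence at 460 and 530 nm; EC50 by Hill equation.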
# [5] = target: Glucocorticoid receptor (Homo sapiens) (UniProt P04150); assay: qHTS assay for small molecule antagonists of glucocorticoid receptor signaling (AID 588533; active means well fitted inhibition curve with a large enough effect in the signal ratio, with a control signal flat, not every such curve was filed as active; the % refers to the signal ratio;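 further: cells stimulated with 2 nM dexamethasone as agonist; on the % scale 0 is the no-effect control and ±100 the full control effect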)
# In short: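 Antagonist-mode qHTS: compound titrations added to GRE-bla HeLa cells, then dexamethasone 2 nM final; 18 h, 37 C. CCF4 FRET fluorescence normalized to dexamethasone and DMSO; IC50 from Hill fit.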
# [6] = target: Peroxisome proliferator-activated receptor gamma (Homo sapiens) (UniProt P37231); assay: qHTS assay for small molecule agonists of peroxisome proliferator-activated receptor gamma signaling (AID 588536; active means well fitted curve in the direction sought with a large enough effect in the signal ratio, with a control signal flat, not every such curve was filed as active; the % refers to the signal ratio;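 further: 0% = DMSO basal wells and 100% = rosiglitazone at 2 µM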)
# In short: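 This is an agonist-mode beta-lactamase reporter assay in HEK293 PPAR-gamma-UAS-bla cells with 1% charcoal/dextran FBS. Compound titrations ran 16 h at 37 C before CCF4 detection. EC50 and efficacy are Hill fits scaled to 2 uM rosiglitazone (100%) and DMSO basal.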
# [7] = target: Vitamin D3 receptor (Homo sapiens) (UniProt P11473); assay: qHTS assay for small molecule agonists of vitamin D receptor signaling (AID 588543; calls by dose curve;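 further: 0% = DMSO basal and 100% = reference agonist control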)
# In short: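 Measured: β-lactamase reporter activity (CCF4, 405 nm excitation, 460/530 nm emission) in HEK293T VDR-UAS-bla cells after 16 h compound exposure at 37 °C. Normalization against 50 nM 1α,25-dihydroxyvitamin D3 and DMSO; Hill-fit EC50.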
# [8] = qHTS assay for small molecule agonists of the antioxidant response element (ARE) signaling pathway (AID 651741; active means well fitted activation curve with a large enough effect in the signal ratio; the % refers to the signal ratio; further: potency means the concentration at half of the fitted maximal effect)
# In short: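 Stably integrated ARE-beta-lactamase reporter HepG2 cells; 16 h compound incubation, 37 C; LiveBLAzer FRET substrate 2 h at room temperature; fluorescence intensity.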
# [9] = qHTS assay for environmental chemicals that activate the Aryl hydrocarbon Receptor (AhR) signaling pathway (AID 651777); conditions: 1A2-DRE human hepatoma cells, luciferase, 24 h; active compounds read high; further: % of control where 0% means no effect; nearly all actives have a fitted effect of over 15% in size
# In short: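 Quantitative HTS in stably transfected human liver-derived cells whose luciferase gene sits downstream of the CYP1A2 promoter and dioxin response element. After 24 hr exposure at 37 C, One-Glo luminescence was measured.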
# [10] = qHTS assay for cell viability of HEK293 cells (AID 743288); conditions: ATP luminescence (CellTiter-Glo), 18 h; max response: active compounds read low; further: potency means the concentration at half of the fitted maximal effect; nearly all actives have a fitted effect of over 50% in size
# In short: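 HEK293, 18 h, 37 C, ATP luminescence. Cells at 2,000/well were allowed at least 5 h to settle before dosing; CellTiter-Glo developed 30 min at RT.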
# [11] = target: Nuclear receptor subfamily 1 group I member 2 (Rattus norvegicus) (UniProt Q9R1A7); assay: qHTS assay for small molecule activators of the rat pregnane X receptor (rPXR) signaling pathway (AID 651751; call rule not given here; further: 0% is about no effect); conditions: rPXR reporter cells, luciferase (One-Glo), 24 h
# [12] = target: Cytochrome P450 2D6 (Homo sapiens) (UniProt P10635); assay: Cytochrome P450 family 2 subfamily D member 6 (CYP2D6) small molecule antagonists: luciferase biochemical (cell-free) qHTS assay (AID 1645840; active means well fitted curve in the direction sought with a large enough effect in the repeat runs; an effect the other way counts as inactive or inconclusive; further: on the % scale 0 is the no-effect control and ±100 the full control effect; nearly all actives have a fitted effect of over 55% in size)
# In short: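 P450-Glo CYP2D6 system: proluciferin substrate converted by enzyme to luciferin, read by luminescence proportional to activity. Enzyme-substrate mix with compound 10 min at room temperature, then NADPH regeneration 1 h before detection reagent.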
# [13] = target: Cytochrome P450 2C9 (Homo sapiens) (UniProt P11712); assay: Cytochrome P450 family 2 subfamily C member 9 (CYP2C9) small molecule antagonists: luciferase biochemical (cell-free) qHTS assay (AID 1645842; active means well fitted curve in the direction sought with a large enough effect in the repeat runs; an effect the other way counts as inactive or inconclusive; further: nearly all actives have a fitted effect of over 55% in size; further: potency means the concentration at half of the fitted maximal effect; on activity change, negative = inhibition: on the % scale 0 is the no-effect control and ±100 the full control effect)
# In short: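 P450-Glo CYP2C9 system: proluciferin substrate with enzyme in mix containing 0.4% BSA, 10 min at room temperature, then NADPH regeneration solution added and incubated 1 h at 37C. Detection reagent stopped reaction; luminescence read after 20 min as RLU.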
# [14] = qHTS assay to identify inhibitors of the type 1 interferon - major histocompatibility complex class I in skeletal muscle: Counter screen cell viability and HiBit confirmation (AID 1347412); conditions: iHSKM muscle cells + IFN-b, HiBiT or CellTiter-Glo, 24 h; further: nearly all actives have a fitted effect of over 60% in size; further: potency means the concentration at half of the fitted maximal effect
# In short: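 Human myoblast knock-in line, 4.0 ng/ml IFN-beta stimulation, 24 h compound treatment. Endpoints: HiBiT lytic luminescence (HLA-B level) and CellTiter Glo (ATP). Dosing 12 concentrations, 3-fold steps, 46 uM highest final.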
# [15] = NCATS anti-infectives library activity on HEK293 viability as a counter-qHTS vs the C. elegans viability qHTS (AID 1745854);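 further: HEK293 cells exposed to compounds for 24 hr before the viability read; on the % scale 0 is the no-effect control and ±100 the full control effect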
# In short: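 Counter-screen for cytotoxicity: HEK293, 24 hr, 37C, compounds up to 41.7 uM final (a dilution series, 1:5). Readout CellTiter-Glo luminescence, 10 min RT. Digitonin control, […] uM final.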
# Cytochrome P450 2C9 (Homo sapiens), sequence (P11712 whole entry, looked up): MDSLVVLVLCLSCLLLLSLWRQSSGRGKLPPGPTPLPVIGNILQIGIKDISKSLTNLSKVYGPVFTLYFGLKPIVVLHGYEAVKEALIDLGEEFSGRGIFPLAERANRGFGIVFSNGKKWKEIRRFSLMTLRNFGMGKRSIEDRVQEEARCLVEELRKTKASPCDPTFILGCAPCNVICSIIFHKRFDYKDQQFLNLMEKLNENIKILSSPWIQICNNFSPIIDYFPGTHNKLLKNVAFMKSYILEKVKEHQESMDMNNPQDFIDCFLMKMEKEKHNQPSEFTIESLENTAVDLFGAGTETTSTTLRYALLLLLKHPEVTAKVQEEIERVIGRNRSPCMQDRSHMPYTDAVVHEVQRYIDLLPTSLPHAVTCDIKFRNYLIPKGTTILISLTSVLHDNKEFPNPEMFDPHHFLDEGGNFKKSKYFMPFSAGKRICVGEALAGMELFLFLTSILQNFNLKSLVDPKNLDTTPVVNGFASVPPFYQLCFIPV
# Glucocorticoid receptor (Homo sapiens), sequence (P04150 whole entry, looked up): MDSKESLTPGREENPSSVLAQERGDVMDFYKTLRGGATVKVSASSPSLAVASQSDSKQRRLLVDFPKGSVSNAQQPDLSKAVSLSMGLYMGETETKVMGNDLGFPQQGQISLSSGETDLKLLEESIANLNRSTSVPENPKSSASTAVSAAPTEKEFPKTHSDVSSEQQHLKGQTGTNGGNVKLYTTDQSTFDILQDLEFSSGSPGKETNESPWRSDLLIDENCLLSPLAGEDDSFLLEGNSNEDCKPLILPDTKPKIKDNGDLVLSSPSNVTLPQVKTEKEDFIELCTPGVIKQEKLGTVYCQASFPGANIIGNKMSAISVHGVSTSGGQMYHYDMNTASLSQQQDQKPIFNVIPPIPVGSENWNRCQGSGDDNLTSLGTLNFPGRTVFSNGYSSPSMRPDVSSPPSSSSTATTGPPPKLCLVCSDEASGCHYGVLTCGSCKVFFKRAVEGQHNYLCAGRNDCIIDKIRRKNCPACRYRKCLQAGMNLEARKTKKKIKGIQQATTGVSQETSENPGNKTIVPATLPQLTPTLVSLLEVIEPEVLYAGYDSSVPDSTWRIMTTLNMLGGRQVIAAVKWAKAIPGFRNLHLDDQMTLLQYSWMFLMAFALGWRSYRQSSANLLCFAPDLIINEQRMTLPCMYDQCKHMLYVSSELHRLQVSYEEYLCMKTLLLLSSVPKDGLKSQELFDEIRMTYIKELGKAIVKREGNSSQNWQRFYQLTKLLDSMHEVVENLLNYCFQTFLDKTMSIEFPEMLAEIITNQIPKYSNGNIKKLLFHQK
# Estrogen receptor (Homo sapiens), sequence (P03372 whole entry, looked up): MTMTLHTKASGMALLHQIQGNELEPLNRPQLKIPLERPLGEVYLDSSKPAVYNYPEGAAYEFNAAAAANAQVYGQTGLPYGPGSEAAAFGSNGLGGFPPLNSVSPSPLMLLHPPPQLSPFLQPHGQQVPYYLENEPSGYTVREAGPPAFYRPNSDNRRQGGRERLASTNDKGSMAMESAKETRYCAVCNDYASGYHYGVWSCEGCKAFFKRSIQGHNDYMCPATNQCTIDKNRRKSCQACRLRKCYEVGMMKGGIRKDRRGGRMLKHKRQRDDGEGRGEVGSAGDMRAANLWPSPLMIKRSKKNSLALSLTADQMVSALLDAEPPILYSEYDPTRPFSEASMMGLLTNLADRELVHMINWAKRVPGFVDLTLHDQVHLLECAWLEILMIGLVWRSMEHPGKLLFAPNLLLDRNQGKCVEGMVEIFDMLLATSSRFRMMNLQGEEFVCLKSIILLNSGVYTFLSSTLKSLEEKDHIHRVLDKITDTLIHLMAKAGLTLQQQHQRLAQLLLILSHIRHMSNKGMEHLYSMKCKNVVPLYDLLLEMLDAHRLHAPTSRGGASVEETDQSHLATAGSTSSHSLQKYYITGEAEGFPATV
# Androgen receptor (Homo sapiens), sequence (P10275 whole entry, looked up): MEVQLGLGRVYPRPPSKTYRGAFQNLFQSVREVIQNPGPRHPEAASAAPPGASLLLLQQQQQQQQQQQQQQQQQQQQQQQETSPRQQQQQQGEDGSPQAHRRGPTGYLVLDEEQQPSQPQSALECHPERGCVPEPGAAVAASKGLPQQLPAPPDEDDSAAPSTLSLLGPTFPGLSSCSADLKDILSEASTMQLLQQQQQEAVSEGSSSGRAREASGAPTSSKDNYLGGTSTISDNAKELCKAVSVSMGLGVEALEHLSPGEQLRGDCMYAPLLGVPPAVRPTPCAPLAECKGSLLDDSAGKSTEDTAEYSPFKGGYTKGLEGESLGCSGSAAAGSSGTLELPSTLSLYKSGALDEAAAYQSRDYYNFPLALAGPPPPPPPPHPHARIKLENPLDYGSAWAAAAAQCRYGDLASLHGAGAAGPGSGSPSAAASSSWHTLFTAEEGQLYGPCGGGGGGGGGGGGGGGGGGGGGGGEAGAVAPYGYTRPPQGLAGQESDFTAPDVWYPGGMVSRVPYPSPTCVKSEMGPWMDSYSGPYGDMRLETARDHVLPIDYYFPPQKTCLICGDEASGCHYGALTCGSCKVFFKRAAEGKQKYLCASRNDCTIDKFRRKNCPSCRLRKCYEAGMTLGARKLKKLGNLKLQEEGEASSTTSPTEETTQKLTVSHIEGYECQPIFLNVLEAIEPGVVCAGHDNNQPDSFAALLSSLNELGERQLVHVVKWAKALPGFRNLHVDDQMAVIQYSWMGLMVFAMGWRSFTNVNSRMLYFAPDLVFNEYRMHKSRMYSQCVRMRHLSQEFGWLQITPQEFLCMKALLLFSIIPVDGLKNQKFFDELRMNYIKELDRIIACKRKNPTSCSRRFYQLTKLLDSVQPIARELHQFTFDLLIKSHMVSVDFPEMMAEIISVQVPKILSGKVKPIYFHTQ
# Nuclear receptor subfamily 1 group I member 2 (Rattus norvegicus), sequence (Q9R1A7 whole entry, looked up): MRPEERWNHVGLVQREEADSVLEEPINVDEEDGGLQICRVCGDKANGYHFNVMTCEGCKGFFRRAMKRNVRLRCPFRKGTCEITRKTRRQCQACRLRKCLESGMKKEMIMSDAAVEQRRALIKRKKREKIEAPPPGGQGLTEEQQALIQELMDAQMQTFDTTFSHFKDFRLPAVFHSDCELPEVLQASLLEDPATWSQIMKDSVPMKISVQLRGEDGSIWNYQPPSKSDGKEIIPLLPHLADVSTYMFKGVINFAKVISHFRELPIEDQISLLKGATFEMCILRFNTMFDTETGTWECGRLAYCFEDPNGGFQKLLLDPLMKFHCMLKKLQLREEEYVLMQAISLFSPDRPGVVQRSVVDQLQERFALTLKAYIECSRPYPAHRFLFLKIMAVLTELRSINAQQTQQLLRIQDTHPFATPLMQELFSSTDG
# Cytochrome P450 2D6 (Homo sapiens), sequence (P10635 whole entry, looked up): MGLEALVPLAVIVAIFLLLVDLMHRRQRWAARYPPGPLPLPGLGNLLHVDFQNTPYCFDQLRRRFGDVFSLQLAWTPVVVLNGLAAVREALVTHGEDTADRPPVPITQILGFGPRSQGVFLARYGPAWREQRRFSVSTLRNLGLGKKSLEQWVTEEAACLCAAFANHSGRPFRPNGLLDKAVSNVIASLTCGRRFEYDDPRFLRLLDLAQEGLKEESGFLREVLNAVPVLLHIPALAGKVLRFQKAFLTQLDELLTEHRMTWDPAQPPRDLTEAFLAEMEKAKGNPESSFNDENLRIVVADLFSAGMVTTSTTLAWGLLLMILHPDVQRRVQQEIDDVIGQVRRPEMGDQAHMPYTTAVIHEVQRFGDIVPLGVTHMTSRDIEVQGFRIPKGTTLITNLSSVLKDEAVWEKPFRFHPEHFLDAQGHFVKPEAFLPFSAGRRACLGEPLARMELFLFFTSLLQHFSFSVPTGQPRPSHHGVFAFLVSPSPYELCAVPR
# Peroxisome proliferator-activated receptor gamma (Homo sapiens), sequence (P37231 whole entry, looked up): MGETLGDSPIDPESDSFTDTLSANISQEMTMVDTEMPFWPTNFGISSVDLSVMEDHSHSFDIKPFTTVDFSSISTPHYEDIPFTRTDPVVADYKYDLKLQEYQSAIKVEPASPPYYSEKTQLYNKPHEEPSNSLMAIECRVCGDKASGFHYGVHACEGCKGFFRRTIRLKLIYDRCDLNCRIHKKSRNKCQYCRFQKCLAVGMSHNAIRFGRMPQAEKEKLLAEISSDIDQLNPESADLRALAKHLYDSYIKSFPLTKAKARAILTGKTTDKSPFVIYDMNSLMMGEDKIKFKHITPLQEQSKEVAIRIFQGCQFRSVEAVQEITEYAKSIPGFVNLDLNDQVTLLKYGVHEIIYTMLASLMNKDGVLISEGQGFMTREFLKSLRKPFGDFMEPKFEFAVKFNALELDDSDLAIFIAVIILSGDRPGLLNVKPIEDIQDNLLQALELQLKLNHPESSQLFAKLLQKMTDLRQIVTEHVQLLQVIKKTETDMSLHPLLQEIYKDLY
# Vitamin D3 receptor (Homo sapiens), sequence (P11473 whole entry, looked up): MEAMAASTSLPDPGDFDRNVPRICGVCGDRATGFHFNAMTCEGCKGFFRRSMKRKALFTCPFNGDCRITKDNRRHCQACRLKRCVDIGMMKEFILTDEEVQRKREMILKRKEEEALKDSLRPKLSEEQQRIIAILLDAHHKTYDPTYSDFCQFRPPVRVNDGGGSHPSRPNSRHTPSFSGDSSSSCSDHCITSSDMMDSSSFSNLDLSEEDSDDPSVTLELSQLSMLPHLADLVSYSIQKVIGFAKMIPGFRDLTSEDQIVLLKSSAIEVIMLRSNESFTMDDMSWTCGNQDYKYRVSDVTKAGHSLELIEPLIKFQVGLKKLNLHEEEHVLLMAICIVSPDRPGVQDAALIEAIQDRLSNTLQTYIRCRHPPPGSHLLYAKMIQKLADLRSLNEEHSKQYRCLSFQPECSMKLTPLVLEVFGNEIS
structure (smiles),measurement,setting,value
Clc1ccc(-c2nc3sccn3c2/C=N/OCc2ccc(Cl)c(Cl)c2)cc1,Potency,[1],20 µM [inhibitor] (active)
same,outcome,[2],inactive
same,activation,[3],-9.11%
same,activation,[4],2.87%
same,outcome,[5],inactive
same,outcome,[6],inactive
same,outcome,[7],inactive
same,Potency,[8],24.3 µM (active)
same,activation,[9],3.66%
same,Potency,[10],50.1 µM (active)
same,max response,[11],6.54%
C=C1C(=O)O[C@@H]2[C@H]3O[C@]3(C)CC/C=C(\C)CC[C@@H]12,Potency,[12],inactive
same,Potency,[13],inactive
same,Potency,[14]; HiBiT,7.01 µM (active)
same,"activity change, negative = inhibition","[14]; Viability, at 45.9 µM (top of the series)",0.032%
N#C/C(=C(/N)Sc1ccc(N)cc1)c1ccccc1C(F)(F)F,Potency,[13],9.52 µM (active)
CCCC[C@@H](C=O)NC(=O)[C@H](CC(C)C)NC(=O)OCc1ccccc1,outcome,[15],inactive
